# Assay outcomes: PubChem BioAssay, The Scripps Research Institute Molecular Screening Center
# Compounds with a hit are over-represented: about 4.1% of the library has one in this group of screens.
# ssDAF12 agonist = activators of S. stercoralis DAF-12 nuclear receptor | HEK293 ssDAF-12/GRIP1 lit1-tk-luc reporter, luminescence; % of 3 µM dafachronic acid response | activation, % at 6.8 µM | actives 1% (n = 370,000) | AID 652126;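 active = activation above the mean over all tested compounds plus 3 SD, cut at about 0.9% in these data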;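 note: 0% = DMSO-only wells and 100% = 3 µM delta7-dafachronic acid wells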
# DAX1 inh-1 = inhibitors of DAX1 repression of SF-1 activated StAR promoter | actives 1.1% (n = 370,000) | HEK293T StAR-luciferase reporter, SF-1/DAX-1 repression relief | AID 652010 | inhibition, % at 6.8 µM;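 active = inhibition above the mean over all tested compounds plus 3 SD, cut at about 3.6% in these data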;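 note: 0% = DAX-1 cells with DMSO and 100% = cells lacking DAX-1 with DMSO; higher inhibition means more luminescence from relief of DAX-1 repression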
# hcDAF12 agonist = H. contortus DAF-12 activation, primary screen; activation, % at 6.8 µM; actives 1.4% (n = 370,000); AID 652067; HEK293 hcDAF-12 lit1-tk-luc reporter, luminescence; 0% DMSO, 100% Δ7-dafachronic acid;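 active = activation above the mean of all tested compounds plus 3 SD, cut at about 5.5% in these data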;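 note: 100% = response to 3 µM Δ7-dafachronic acid high control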
# hgDAF-12 ag = activates the H. glycines DAF-12 receptor ligand-binding domain. HEK293 GAL4-hgDAF12 UAS-luciferase reporter, agonist luminescence; normalized to butyrate control. activation, % at 6.8 µM. actives 1.8% (n = 370,000);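 active = activation above a cutoff set at the mean of all screened compounds plus 3 SD, cut at about 10% in these data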;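 note: 0% = DMSO wells and 100% = sodium butyrate wells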
# DAX1 inh-2 = inhibits human nuclear receptor DAX1 | P51843 | HEK293 Gal4-DAX1 luciferase reporter, luminescence | inhibition, % at 6.75 µM | actives 0.99% (n = 340,000);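 active = inhibition above the mean over all tested compounds plus 3 SD, cut at about 4.2% in these data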;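 note: 0% = DAX1-transfected cells with DMSO and 100% = empty-vector control cells with DMSO; inhibition shows as a rise in luminescence from relieved DAX1 repression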
# Target sequence (P51843 207-470 limits assumed): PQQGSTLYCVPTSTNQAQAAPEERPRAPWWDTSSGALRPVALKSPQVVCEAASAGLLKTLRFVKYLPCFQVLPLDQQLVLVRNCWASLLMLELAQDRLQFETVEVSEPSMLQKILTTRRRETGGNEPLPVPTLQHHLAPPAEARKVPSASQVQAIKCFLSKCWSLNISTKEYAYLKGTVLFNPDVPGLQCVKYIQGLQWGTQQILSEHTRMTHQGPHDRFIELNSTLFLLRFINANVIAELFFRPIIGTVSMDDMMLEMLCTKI
# Numbers without * were called inactive; . = no result shown; ! = not active in a repeat.
SMILES,ssDAF12 agonist,DAX1 inh-1,hcDAF12 agonist,hgDAF-12 ag,DAX1 inh-2
COc1ccc(NC2=Nc3ccccc3CC2)cc1,-0.2,3.1,2.8,10.6*,2.2
COc1ccc(Cl)cc1N1C(=O)CC(Sc2ccccc2N)C1=O (centres undefined),1.6*,-0.5,-0.5,3.1,1.2
C[C@H]1COc2c3ccccc3nn21,-0.8,1.7,1.7,-0.1,.
O=C(OCc1nnc(-c2ccccc2)o1)C12CC3CC(CC(Br)(C3)C1)C2,-0.8,0.8,0.0,2.2,4.8*
CC(=O)c1sc(NC(=O)C(C)(C)C)nc1C,-1.1,0.1,-0.2,3.6,0.2
CC(=O)c1cccc(OCC(=O)N(CCC2=CCCCC2)c2c(N)n(Cc3ccccc3)c(=O)[nH]c2=O)c1,-2.0,0.2,1.4,1.5,4.3*
Cc1c(C(=O)N2CCc3ccccc32)oc2c1C(=O)CC(C)(C)C2,0.6,4.0*,4.2,7.9,2.5
NNC(=O)c1ccc(CSc2nc3ccccc3s2)cc1,-0.7,0.1,6.1*,11.4*,-0.6
COc1ccc(NC(=O)O/N=C/c2ccccc2)cc1,-1.3,0.9,1.6,11.4*,2.8
CCOc1ccc2ccccc2c1C(=O)NCC(c1ccc(N(C)C)cc1)N(C)C (centres undefined),-1.4,-2.1,-0.8,-2.2,1.2
COC(=O)c1ccccc1NC(=O)COC(=O)C1CCCCC1,0.6,0.0,-1.4,-3.0,4.4*
COc1ccc2nc(NC(=O)c3ccccc3[N+](=O)[O-])sc2c1,-0.5,0.1,2.0,1.4,4.4*
O=C(N[C@H](Cc1ccccc1)C(=O)O)[C@H]1O[C@@H](n2ccc(=O)[nH]c2=O)[C@H](O)[C@@H]1O,-1.0,-1.5,-0.3,0.5,.
N#C/C(=C\c1ccccc1[N+](=O)[O-])C(=O)NCc1ccccc1,-1.2,-0.3,-0.7,0.1,4.5*
O=C(NC(=S)NC1CCCc2ccccc21)c1ccco1 (centres undefined),-1.8,-0.9,-0.7,-1.0,0.1
COC(=O)CCN(C(=O)c1cccc(OC(C)=O)c1)c1ccccn1,-1.2,-0.5,-0.4,-0.4,4.5*
CCCn1c(N)c(C(=O)CSc2nnc(Cc3cccs3)n2C2CC2)c(=O)n(C)c1=O,-2.0,-1.0,-1.8,-4.3,-0.3
Cc1cc(C(=O)Nc2cccnc2)no1,.,.,.,.,1.0
Cc1ccc(-c2nnc(SCc3ccc([N+](=O)[O-])cc3)n2-c2ccccc2)cc1,-1.8,0.5,-2.0,0.1,.
COc1ccccc1N1CCN(Cc2ccsc2)CC1,1.1*,0.8,0.9,-0.2,0.8
CCc1ccccc1NC(=O)c1cc(-c2cccc(O)c2)on1,-0.9,1.1,-2.1,11.1*,2.2
O=C(Cc1cccc2ccccc12)Nc1ccc(O)cc1C(=O)O,-0.6,0.1,-0.3,3.9,0.9
Cc1ccc(Oc2ccc(Cl)cc2NC(=O)c2ccc(F)cc2F)cc1,-0.7,0.6,1.8,1.9,6.0*
CN1CCCCC(NC(=O)CCl)C1=O (centres undefined),-0.2,-1.8,2.4,1.1,.
CC(C)c1ccc(C2c3[nH]c4ccccc4c3C[C@H]3C(=O)N(c4ccccc4C(=O)N4CCC[C@@H]4C(=O)O)C(=O)N23)cc1 (some centres undefined),0.8,-0.8,3.0,2.1,0.6
SMILES,ssDAF12 agonist,DAX1 inh-1,hcDAF12 agonist,hgDAF-12 ag,DAX1 inh-2
CCC[C@H]1[C@@H](NC(=S)Nc2ccccc2Cl)CC[C@@]23CCCN2C(=O)CCC[C@@H]13,-1.0,.,-2.2,-1.4,.
Cc1ccc(Nc2nc(N)nc(CSC(=S)N3CCOCC3)n2)cc1,-0.3,1.9,2.2,8.9,0.3
CCN(CC)c1ccc(Nc2nc(-c3cccnc3)cs2)cc1,-1.0,0.1,-0.1,5.7,0.1
COCCCNC(=O)CNC(=S)N(Cc1ccc(F)cc1)C1CCCCC1,1.2*,1.0,3.6,1.6,0.1
Cc1ccc(C2(COC(=O)C(C)C)CO2)c(OC(=O)C(C)C)c1 (centres undefined),-1.7,0.2,0.4,2.3,4.6*
COc1ccc(/C=N/Nc2cc(C)nc3c(C)cccc23)cc1,-2.1,-0.3,-2.0,2.2,-0.7
COc1ccccc1Cc1c(-c2ccc(F)cc2)nc2c3ccccc3ccn12,0.5,-0.4,5.8*,4.5,.
CC(=O)N1CCc2c(sc(NC(=O)C3CC3)c2-c2nc3ccccc3s2)C1,-0.6,-2.8,-0.5,1.0,1.3
COc1cc(OC)c(C(=O)O/N=C(\N)c2ccc(C)cc2)cc1OC,-1.5,-0.1,-0.4,-0.7,-0.7
Cc1ccccc1C=O,-1.5,0.2,0.0,2.0,1.3
CN(C)CCCN(C(=O)c1cc(-c2cccs2)nc2ccccc12)c1nc2c(F)cccc2s1,-0.6,4.1*,-1.1,0.3,1.2
O=S1(=O)N=C(N/N=C/c2cccs2)c2ccccc21,-1.1,-0.2,-1.2,1.3,4.5*
CCOC(=O)CC[C@@H]1CC[C@]2(CCCN(C(=O)C3CCCCC3)C2)O1,-1.2,-0.2,0.9,-2.8,.
O=[N+]([O-])c1ccc2nc(-c3ccc(Cl)cc3)n(OCc3ccccc3)c2c1,0.3,2.5,2.1,9.3,1.7
CCOc1ccc2oc(C(=O)Nc3ccc4c(c3)OCO4)c(C)c2c1,-0.1,1.2,2.6,11.1*,0.4
COC(=O)N/N=C(\C)c1ccco1,0.8,-0.3,-0.3,-2.6,.
CC(Oc1ccc(Br)cc1)C(=O)NC1CCN(Cc2ccccc2)CC1 (centres undefined),-1.2,-1.1,-1.4,-0.2,-0.8
Oc1ccc(C[C@H]2CN([C@@H](Cc3ccccc3)CN3CCCC3CN3C(=S)NC[C@@H]3Cc3ccccc3)C(=S)N2CC2CCCCC2)cc1 (some centres undefined),-0.6,0.5,-1.8,2.9,.
CC(=O)N1C[C@@H](CN2C(=O)CCC2=O)[C@@H]2C[C@H]1c1ccccc1N2C,-0.8,1.0,-1.1,-2.7,.
COc1ccccc1CCc1nnc(CCC(=O)N(C)Cc2cccc3cnccc23)o1,-0.8,0.6,1.4,11.0*,1.1
CC(C)(C)NC(=O)C(c1cc2ccccc2o1)n1c(=O)c(-c2ccccc2)nc2ccccc21 (centres undefined),1.1*,1.0,3.6,3.0,.
CN(C(=O)c1cccc(NC(=O)Cc2ccc(NC(=O)C3CCCN(C(=O)C4CCC4)C3)cc2)c1)C1CCC1 (centres undefined),1.3*,-0.6,-2.1,-1.9,-0.6
COc1ccccc1Cc1c(-c2ccc(C)cc2)nc2c3ccccc3ccn12,0.5,-0.4,1.0,0.2,.
COc1ccc2cc(CCNC(=O)c3cc4ccccc4o3)c(=O)[nH]c2c1,-1.3,-3.1,-0.8,-3.4,-0.7
CCc1nnc(NC(=O)CCC(=O)NCCc2ccc(OC)c(OC)c2)s1,-1.5,-0.1,-1.4,-0.5,1.3
COc1ccc(NC(=O)c2cc(C)nn2-c2ccccc2)cc1,-0.8,-0.1,-0.7,8.5,0.1
Cc1c(C#N)c(O)n(CCO)c(=O)c1N=Nc1ccccc1,-1.5,-0.6,-1.4,-4.5,4.4*
COC(=O)CSCc1nc2ccccc2[nH]c1=O,0.8,-1.1,5.6*,2.2,-0.1
